Screening results deposited in PubChem by National Center for Advancing Translational Sciences (NCATS).
ASM inhibitor: blocks human secretory acid sphingomyelinase; P17405; 340,000 compounds, 0.006% hits; placental ASM, HMU-PC fluorogenic substrate, 60 min; Potency, µM (highest dose often 57.5 µM), inactives show at the top dose activity change, negative = inhibition, actives largely listed as inhibitors
Target sequence (P17405 47-631 limits assumed): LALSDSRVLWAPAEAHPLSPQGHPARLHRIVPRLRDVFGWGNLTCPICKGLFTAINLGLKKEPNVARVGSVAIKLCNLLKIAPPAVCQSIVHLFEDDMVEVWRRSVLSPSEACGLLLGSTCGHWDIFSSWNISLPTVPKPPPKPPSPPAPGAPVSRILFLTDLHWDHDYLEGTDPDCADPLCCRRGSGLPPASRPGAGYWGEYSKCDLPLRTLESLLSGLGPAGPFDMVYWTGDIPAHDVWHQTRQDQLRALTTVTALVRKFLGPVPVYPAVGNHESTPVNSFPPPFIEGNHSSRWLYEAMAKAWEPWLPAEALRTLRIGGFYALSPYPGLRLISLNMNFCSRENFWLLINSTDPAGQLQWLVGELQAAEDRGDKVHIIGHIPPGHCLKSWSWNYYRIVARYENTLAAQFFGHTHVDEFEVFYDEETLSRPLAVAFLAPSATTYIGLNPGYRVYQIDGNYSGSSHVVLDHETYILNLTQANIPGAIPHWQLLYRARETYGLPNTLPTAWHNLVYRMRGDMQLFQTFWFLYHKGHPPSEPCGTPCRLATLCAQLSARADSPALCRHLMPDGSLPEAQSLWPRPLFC
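Human placenta-derived ASM enzyme was preincubated with compound for 10 minutes at room temperature, then given fluorogenic substrate HMU-PC0 (9 uM final) for 60 minutes at 37 °C; a pH 10 stop preceded fluorescence reading at Ex 386/Em 447 nm.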
p53 reactivator: mutant p53 re-activation in reporter cells; Potency, µM (top dose mostly 92.2 µM), without a hit: at the top dose activity change, positive = activation, most hits filed as activators; H1299 p53-A138V BP100-luciferase reporter, luminescence, 24 h; 320,000 compounds, 0.063% hits; also: % of control where 0% means no effect; nearly all actives have a fitted effect of over 45% in size
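H1299 (p53-null), stable ts p53-A138V + BP100-Luc; 1000 cells/well, Opti-MEM/10% FBS; cpd 4 pt, 1:5; 24 h, 37 deg C, 5% CO2; detection reagent 10 min RT; luminescence.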
ERG-DNA inh: ERG Ets/DNA interaction inhibition | 370,000 compounds, 0.028% hits | fluorescence polarization, His-ERG Ets domain / labelled DNA | Potency, µM (series often up to 76.9 µM), for inactives: at the top dose FP activity, negative = inhibition, most hits filed as inhibitors | P11308; active = well fitted inhibition curve with a large enough effect in the polarisation, with a control signal flat; inconclusive = small, poorly fitted or top-dose-only effect, or effect the other way, or a change in a side signal; inactive = no such curve, though single readings can be large or run the other way; the % refers to the polarisation;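 also: polarization taken with two DNA probes labelled with fluorescein and Texas red; % of control where 0% means no effect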
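His-tagged ERG Ets domain (1 uM in the protein solution; 300mM KCl, 50mM Tris-HCl, 1mM EDTA, 1mM DTT, pH 7.5) received compound, then a probe mix of 5 nM fluorescein-DNA and 100nM Texas-615-DNA. Fluorescence polarization was read for both dyes.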
KAT2A inh: blocks human GCN5L2 histone acetyltransferase. Q92830. GCN5L2 HAT assay, ThioGlo1 CoA-SH fluorescence. 390,000 compounds, 0.21% hits. Potency, µM (titrated, usually from 58.9 µM), inactives show at the top dose activity change, negative = inhibition, most hits filed as inhibitors; also: % is scaled to controls: 0 for no effect and ±100 for the full control effect
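qHTS, 1536-well. 20nM enzyme, pH 7.5 HEPES/EDTA/Tween-20 buffer; 15 min compound preinc., RT. Start: 75uM H3(1-25), 70uM AcCoA, 50uM ThioGlo1. Read Ex340/Em540 at t=0 (autofluorescence flag) and t=20 min.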
Tb PFK inh-1: inhibitors of T. brucei phosphofructokinase | O15648 | Potency, µM (highest dose often 57.5 µM), without a hit: top-dose activity, negative = inhibition, most hits filed as inhibitors | AID 485367 | T. brucei PFK, ADP-Glo luminescence | 330,000 compounds, 0.17% hits;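 also: 0% = uninhibited 1x PFK enzyme wells and -100% = no-enzyme wells; nearly all actives have a fitted effect of over 60% in size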
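1.25 nM PFK with 0.5 mM F6P and 0.1 mM ATP in 0.1 M TEA pH 8.0, 5 mM MgCl2, incubated 45 min at room temperature; ADP measured by ADP-Glo luminescence; compounds titrated up to 57 uM.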
AT treatment: candidate therapy for ataxia-telangiectasia; F2112 A-T fibroblasts, KAP-1 phosphorylation AlphaLISA; neocarzinostatin DNA damage 30 min before lysis; Potency, µM (series often up to 57.5 µM), without a hit: at the highest dose activation, actives largely listed as activators; 320,000 compounds, 0.19% hits; also: % of control where 0% means no effect; nearly all actives have a fitted effect of over 45% in size
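hTERT-immortalized A-T patient fibroblasts (F2112), 500 cells/well in OPTI-MEM, 1% FBS, got compounds for 60 min, then NCS for 30 min at 37C. Lysates were then assayed for phospho-KAP-1 by AlphaLISA (anti-pKAP1 donor, anti-KAP1 acceptor beads), 6 hr at 25C.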
Tb PFK KinaseGlo: orthogonal confirmation of T. brucei phosphofructokinase inhibitors. shares compounds with Tb PFK inh-1. Tb PFK enzyme, ATP depletion, Kinase-Glo Plus luminescence. Potency, µM (top dose mostly 57.5 µM), for the others: at the top dose inhibition. 1,100 compounds, 47% hits; calls by dose curve; also: nearly all actives have a fitted effect of over 60% in size
Tb PFK inh-2: validation of T. brucei phosphofructokinase inhibitors; 1,100 compounds, 41% hits; Potency, µM (top dose mostly 57.5 µM), without a hit: at the top dose activity change, negative = inhibition, usual class: inhibitors; AID 504637; shares compounds with Tb PFK inh-1; purified T. brucei PFK, ADP-Glo luminescence, 45 min;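 also: plate controls were full PFK enzyme control for no effect and no enzyme control for full effect; nearly all actives have a fitted effect of over 60% in size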
* = called active by the depositor. Shown are actives, neighbours in structure and some others; about 0.55% of the full set was active somewhere. Unless noted, calls follow the shape of the dose curve; as a rule, active = well fitted curve in the direction sought with a large enough effect; inconclusive = small, poorly fitted or top-dose-only effect, or another doubt; inactive = no such curve, though single readings can be large; an effect the other way counts as inactive or inconclusive. Potency is read from the fitted curve at half-maximal effect.

O=C1CCc2cc(S(=O)(=O)NCCC(=O)N3CCN(c4cccc(Cl)c4)CC3)ccc2N1 was read as ASM inhibitor -0.3%, p53 reactivator -14.0%, ERG-DNA inh 9.0%, KAT2A inh 2.5%, Tb PFK inh-1 26.9µM*, AT treatment 2.5%, Tb PFK KinaseGlo 16.9µM* and Tb PFK inh-2 inconclusive.
Screening CC[C@H](C)[C@H](NC(=O)CN)C(=O)N[C@@H](CC(C)C)C(=O)NCC(=O)N[C@@H](Cc1ccccc1)C(=O)N[C@H](C(=O)N[C@@H](Cc1ccccc1)C(=O)N[C@H](C(=O)N[C@@H](CC(C)C)C(=O)O)[C@@H](C)O)C(C)C returned KAT2A inh -8.9%.
`O=C(Nc1cccc(Cl)c1)c1cccc(N2C(=O)C3CC=CCC3C2=O)c1` (configuration not stated) gave ASM inhibitor -4.4%, p53 reactivator 3.2%, ERG-DNA inh -0.2%, KAT2A inh -10.5%, Tb PFK inh-1 26.9µM*, AT treatment -1.7%, Tb PFK KinaseGlo 6.01µM* and Tb PFK inh-2 13.5µM*.
`Cc1ccc(NC(=O)c2ncn(CC(=O)NCc3ccc4c(c3)OCO4)n2)cc1C` gave ASM inhibitor -3.7%, p53 reactivator inconclusive, ERG-DNA inh 9.5%, KAT2A inh -2.7%, Tb PFK inh-1 -4.0% and AT treatment 2.0%.
Screening NN1C(=O)/C(=C2/Sc3ccccc3N2CCCS(=O)(=O)O)SC1=S returned ASM inhibitor 6.6%, ERG-DNA inh 2.8%, KAT2A inh -14.7%, Tb PFK inh-1 30.1µM*, AT treatment 0.5%, Tb PFK KinaseGlo 19µM* and Tb PFK inh-2 inconclusive.
O=C1OC(/C(=C\Nc2cc(Cl)ccc2O)[N+](=O)[O-])c2ccccc21 (configuration not stated) was read as ASM inhibitor -6.6%, p53 reactivator -11.0%, ERG-DNA inh 0.8%, KAT2A inh -12.6%, Tb PFK inh-1 inconclusive, AT treatment 10.1%, Tb PFK KinaseGlo 2.6% and Tb PFK inh-2 -12.7%.
CC(n1cc(C[C@H](N)C(=O)O)c2ccccc21)n1cc(C[C@H](N)C(=O)O)c2ccccc21 was read as KAT2A inh -29.8%.
Screening O=C(NNC(=O)c1ccccc1O)c1cc2ccccc2o1 returned ASM inhibitor 1.3%, p53 reactivator 17.1%, ERG-DNA inh 0.7%, KAT2A inh -22.1%, Tb PFK inh-1 inconclusive, AT treatment -4.6%, Tb PFK KinaseGlo -28.5% and Tb PFK inh-2 inconclusive.
`O=C(Cc1ccccc1)OCCNC(=O)c1cccnc1` gave ASM inhibitor 5.0%, p53 reactivator -1.5%, KAT2A inh -4.1%, Tb PFK inh-1 1.5% and AT treatment 1.6%.
Screening O=C(Cc1ccc(Cl)c(Cl)c1)OCC(=O)c1ccc[nH]1 returned ASM inhibitor -1.1%, p53 reactivator 1.9%, ERG-DNA inh -6.5%, KAT2A inh -12.3%, Tb PFK inh-1 inconclusive, AT treatment -3.5%, Tb PFK KinaseGlo 9.53µM* and Tb PFK inh-2 19µM*.
O=S(=O)(c1ccc(Cl)cc1)c1cc(Cl)c(Cl)cc1Cl was read as KAT2A inh 3.2%.
`CC(=O)Nc1ccccc1C(=O)OCc1ccc(F)cc1` gave ASM inhibitor -0.8%, p53 reactivator inconclusive, ERG-DNA inh -3.1%, KAT2A inh -6.2%, Tb PFK inh-1 3.2% and AT treatment 4.2%.
CCC1CN2CCC1CC2C(O)c1ccnc2ccc(OC)cc12 (configuration not stated) was read as KAT2A inh -6.5%.
CCN1CCN(c2ccc(NC(C)=O)cc2Cl)CC1 was read as ASM inhibitor 0.7%, p53 reactivator -1.4%, ERG-DNA inh 4.9%, KAT2A inh 4.7%, Tb PFK inh-1 0.4% and AT treatment -4.7%.
O=[N+]([O-])c1ccc(CN2CCN(c3ccc(Cl)cc3)CC2)o1 was read as ASM inhibitor -3.1%, p53 reactivator inconclusive, ERG-DNA inh 6.7%, KAT2A inh -4.8%, Tb PFK inh-1 -5.5% and AT treatment 2.8%.
For CCC1(O)C(=O)OCc2c1cc1n(c2=O)Cc2cc3c(N)cccc3nc2-1 (configuration not stated) the results were ASM inhibitor 16.0% and ERG-DNA inh 12.8%.
N#Cc1ccc(CN2CC3(CCNCC3)C2)cc1 was read as KAT2A inh 0.8%.
CCC(C)n1c(=O)[nH]c(C)c(Br)c1=O (configuration not stated) was read as KAT2A inh 16.0%.
Screening O=C(Cc1ccc(F)cc1)N/N=C/c1ccc(-c2ccc(Cl)c(C(=O)O)c2)o1 returned ASM inhibitor 7.5%, p53 reactivator -0.5%, ERG-DNA inh -1.5%, KAT2A inh -3.6%, Tb PFK inh-1 inconclusive, AT treatment 0.3%, Tb PFK KinaseGlo inconclusive and Tb PFK inh-2 inconclusive.
Screening Cc1ccc(C(=O)Nc2cccc3[nH]c(C(F)(F)F)nc23)cc1 returned ASM inhibitor -1.9%, p53 reactivator 6.6%, ERG-DNA inh 3.8%, KAT2A inh -29.7%, Tb PFK inh-1 inconclusive, AT treatment 0.0%, Tb PFK KinaseGlo inconclusive and Tb PFK inh-2 inconclusive.
`COC[C@H]1OC(=O)c2coc3c2[C@@]1(C)C1=C(C3=O)[C@H]2CCC(=O)[C@@]2(C)C[C@H]1OC(C)=O` gave KAT2A inh -26.5%.
NS(=O)(=O)c1ccc(NC(=S)NCc2cccc(Cl)c2)cc1 was read as ASM inhibitor -5.7%, p53 reactivator -22.0%, KAT2A inh 0.7%, Tb PFK inh-1 inconclusive, AT treatment 4.1%, Tb PFK KinaseGlo 1.51µM* and Tb PFK inh-2 2.39µM*.
For O=C(O)CF the results were KAT2A inh -1.4%.
For CN1CC[C@]23c4c5ccc(OC6OC(C(=O)O)[C@@H](O)C(O)[C@H]6O)c4OC2C(O)C=CC3[C@H]1C5 (some centres not stated) the results were ASM inhibitor 0.2%, p53 reactivator -3.3%, ERG-DNA inh -12.4%, KAT2A inh -2.8%, Tb PFK inh-1 4.0% and AT treatment 0.8%.
